Source: PubChem BioAssay (National Center for Advancing Translational Sciences (NCATS))
TR SRC2 fluor cs: Texas Red fluorescence interference in TRb-SRC2 counter-screen; TRb/SRC2 Texas Red total fluorescence interference; Potency, µM (top dose mostly 106 µM), inactives show at the highest dose fluorescence change, negative = quenching; 280,000 compounds, 0.29% hits; AID 1479; active = well fitted curve in either direction with a large enough effect; inconclusive = small, poorly fitted or top-dose-only effect
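Human TRβ ligand-binding domain (0.6 uM) and Texas Red SRC2 peptide (20 nM) in Tris buffer with 1 uM T3 and 5% DMSO were incubated with pinned compound for 5 hr at ambient temperature. Total fluorescence was computed as S + 2P (555/632 nm).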
BLM inh-1: blocks DNA unwinding by human BLM helicase; recombinant BLM DNA unwinding, fluorescence dequenching; 350,000 compounds, 0.2% hits; AID 2528; Potency, µM (series often up to 56.1 µM), for inactives: at the top dose activity change, negative = inhibition, actives largely listed as inhibitors; P54132;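 also: plate controls were vehicle for no effect and no enzyme for full effect; nearly all actives have a fitted effect of over 35% in size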
TRb-SRC2 inh: TRbeta-SRC2 interaction inhibition. TRbeta-SRC2 peptide binding, fluorescence polarization; receptor liganded with 1 µM T3. P10828. Potency, µM (highest dose often 106 µM), for inactives: at the highest dose activity change, negative = inhibition, actives largely listed as inhibitors. 280,000 compounds, 0.065% hits;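 also: plate controls were bound peptide for no effect and peptide without receptor for full effect; nearly all actives have a fitted effect of over 50% in size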
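Fluorescence polarization of 20 nM Texas Red SRC2 peptide with 0.6 uM human TRb ligand-binding domain, in Tris buffer with 1uM T3 and 5% DMSO. Incubated 5 hr ambient; normalized to unbound and bound controls.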
RECQ1 inh-1: blocks DNA unwinding by human RECQ1; P46063; RECQ1 DNA unwinding, red fluorescence kinetic read; Potency, µM (doses to about 57.3 µM), inactives show at the highest dose activity, negative = inhibition, actives largely listed as inhibitors; 240,000 compounds, 0.54% hits;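 also: plate controls were vehicle for no effect and no enzyme for full effect; nearly all actives have a fitted effect of over 30% in size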
Target sequence (P46063 whole entry, looked up): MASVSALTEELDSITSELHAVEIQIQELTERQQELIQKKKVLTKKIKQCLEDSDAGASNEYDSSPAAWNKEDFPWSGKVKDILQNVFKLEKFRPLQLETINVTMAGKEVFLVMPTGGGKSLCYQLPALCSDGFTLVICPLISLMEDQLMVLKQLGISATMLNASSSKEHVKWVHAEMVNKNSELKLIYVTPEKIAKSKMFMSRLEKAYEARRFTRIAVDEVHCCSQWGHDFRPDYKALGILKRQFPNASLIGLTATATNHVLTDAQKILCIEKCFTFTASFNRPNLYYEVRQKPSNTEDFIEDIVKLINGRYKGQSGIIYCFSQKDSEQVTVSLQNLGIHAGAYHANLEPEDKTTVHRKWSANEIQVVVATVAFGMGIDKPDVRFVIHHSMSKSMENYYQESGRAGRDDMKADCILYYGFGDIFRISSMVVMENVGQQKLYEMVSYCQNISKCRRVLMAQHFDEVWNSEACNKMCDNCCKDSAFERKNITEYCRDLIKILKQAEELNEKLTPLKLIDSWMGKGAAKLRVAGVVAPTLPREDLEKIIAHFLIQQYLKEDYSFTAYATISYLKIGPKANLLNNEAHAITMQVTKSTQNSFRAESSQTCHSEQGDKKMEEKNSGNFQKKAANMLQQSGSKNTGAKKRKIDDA
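RECQ1T1 50 nM; forked duplex (20 bp + 30-nt ss tails) 200 nM, ATP 2 mM final; pH 8.0, 2 mM MgCl2, 2.5 ug/ml poly(dI-dC); 15 min compound preincubation; discontinuous kinetic read over 2 h at RT.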
BLM inh-2: BLM (human) helicase inhibition, confirmation | 220 compounds, 40% hits | shares compounds with BLM inh-1 | BLM DNA unwinding, fluorescence quenching, biochemical | Potency, µM, inactives show max response, negative = inhibition, actives largely listed as inhibitors;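 also: strand separation dequenches TAMRA so unwinding raises red fluorescence; series mostly up to about 69 µM; nearly all actives have a fitted effect of over 45% in size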
RECQ1 conf: confirmation of human RECQ1 helicase inhibitors | shares compounds with RECQ1 inh-1 | RECQ1 helicase DNA unwinding, fluorescence | Potency, µM (titrated, usually from 229 µM), inactives show at the highest dose activity change, negative = inhibition, usual class: inhibitors | 610 compounds, 28% hits | AID 2708; also: nearly all actives have a fitted effect of over 45% in size
RECQ1 ADP FP: displaces ADP in a fluorescence polarization counter-screen for RECQ1 hits; shares compounds with RECQ1 inh-1; ADP fluorescence polarization displacement counterscreen; Potency, µM (titrated, usually from 228 µM), for inactives: at the highest dose activity change, negative = inhibition, actives largely listed as inhibitors; 530 compounds, 27% hits; AID 2711; also: nearly all actives have a fitted effect of over 45% in size
RECQ1 inh-2: confirmation of human RECQ1 helicase inhibitors; shares compounds with RECQ1 inh-1; recombinant RECQ1 DNA unwinding, red fluorescence; Potency, µM (titrated, usually from 119 µM), for inactives: top-dose activity, negative = inhibition, most hits filed as inhibitors; 1,100 compounds, 15% hits; AID 504841; also: nearly all actives have a fitted effect of over 50% in size
* hit, by the source's call; i = inactive; ? = inconclusive; / = no result given; ! = not confirmed by another sample; [ ] = another dose, or the depositor's remark. Sampled rows, rich in hits. Any-hit rate of the full collection: about 0.64%. Unless noted, calls follow the shape of the dose curve; as a rule, active = well fitted curve in the direction sought with a large enough effect; inconclusive = small, poorly fitted or top-dose-only effect, or another doubt; inactive = no such curve, though single readings can be large; an effect the other way counts as inactive or inconclusive. Unless noted, % is scaled to controls: 0 for no effect and ±100 for the full control effect; potency is read from the fitted curve at half-maximal effect.

SMILES	TR SRC2 fluor cs	BLM inh-1	TRb-SRC2 inh	RECQ1 inh-1	BLM inh-2	others
c1cc(-c2noc(CCC3CCCC3)n2)ccn1	-1.7%	0.1%	-8.6%	?	/	RECQ1 inh-2=-15.3%
O=C(NC1CC1)c1cc(-c2ccco2)nc2ccccc12	-15.9%	14.1µM*	-0.7%	20µM*	20.4µM*	RECQ1 conf=20µM*;RECQ1 ADP FP=56.2µM*
Cc1ccc(S(=O)(=O)N(C)C)cc1NC(=O)COC(=O)c1n[nH]c(=O)c2ccccc12	-2.7%	3.4%	-9.3%	-5.4%	/	RECQ1 conf=13.2%;RECQ1 ADP FP=?
COC(=O)C(C)CCCC(C)CCCC(C)CCCC(C)C (centres undefined)	-1.0%	-4.6%	-5.5%	-1.6%	/
CC(=O)[C@]1(O)Cc2c(O)c3c(c(O)c2[C@@H](O[C@H]2C[C@H](N)[C@H](O)[C@H](C)O2)C1)C(=O)c1ccccc1C3=O	44.7µM*[fluorescent]	-56.3%	?	28.2µM*	-71.9%	RECQ1 conf=35.5µM*;RECQ1 ADP FP=0.562µM*
c1ccc(C(c2ccccc2)N2CC3(CCNCC3)C2)cc1	/	-2.4%	/	-7.3%	/
COc1ccc(/C=C(\C#N)c2nc(-c3cc(Cl)ccc3OC)cs2)cc1	?	1.5%	?	/	/
COCCCNc1c2c3c(cccc3[nH]c1=O)C(=O)c1ccccc1-2	?	-10.3%	?	25.1µM*	/	RECQ1 inh-2=56.2µM*
Cc1cc(/C=C2\C(=N)N3N=C(c4ccco4)SC3=NC2=O)c(C)n1Cc1ccccc1	-13.7%	-23.5%	2.3%	?	/	RECQ1 inh-2=?
Oc1ccc(Nc2nc(NCC3CCCO3)c3ccccc3n2)cc1 (centres undefined)	-3.9%	15.8µM*	1.0%	14.1µM*	14.5µM*	RECQ1 conf=25.1µM*;RECQ1 ADP FP=?;RECQ1 inh-2=39.8µM*
CC1Cc2ccccc2N1C(=O)CSc1nnc(-c2cccc(Cl)c2)o1 (centres undefined)	?	-6.3%	-7.7%	/	/
Cc1nc(/N=C(\N)NC(=O)N2c3ccccc3Sc3ccccc32)nc2ccccc12	2.5%	6.0%	4.8%	-5.9%	/	RECQ1 conf=3.2%;RECQ1 ADP FP=-4.5%
CCOc1ccc(/C=N/NC(=O)c2cc(-c3ccco3)nc3ccccc23)cc1	0.7%	-4.9%	2.9%	0.1%	/
CC(=O)Nc1sc2c(c1-c1nc3ccccc3s1)CCN(C(C)C)C2	3.9%	212.4%	1.5%	?	459.2%	RECQ1 inh-2=44.7µM*
COc1cccc2c1C(=O)c1c(O)c3c(c(O)c1C2=O)C[C@@](O)(C(C)=O)C[C@@H]3O[C@H]1C[C@H](N)[C@H](O)[C@H](C)O1	44.7µM*![fluorescent]	28.2µM*	22.4µM*!	28.2µM*!	36.3µM*	RECQ1 ADP FP=0.631µM*
Cc1cc(=O)[nH]c(SCC(=O)Nc2ccc(C(=O)O)cc2)n1	-1.9%	3.7%	-17.2%	-0.9%	/
C=C(c1ccc(C(=O)O)cc1)c1cc2c(cc1C)C(C)(C)CCC2(C)C	/	?	/	/	68µM*	RECQ1 conf=?
Oc1ccc(-c2cn3c(n2)SCC3)cc1O	-3.6%	15.8µM*	-1.3%	2.51µM*	?	RECQ1 inh-2=7.08µM*
CCC(C)CCCCC(=O)NC(CCN)C(=O)NC(C(=O)NC(CCN)C(=O)NC1CCNC(=O)C(C(C)O)NC(=O)C(CCN)NC(=O)C(CCN)NC(=O)C(CC(C)C)NC(=O)C(Cc2ccccc2)NC(=O)C(CCN)NC1=O)C(C)O (centres undefined)	2.9%	7.94µM*	-3.8%	5.01µM*	/	RECQ1 conf=2.82µM*;RECQ1 ADP FP=?
COc1ccccc1N1CCN(C(=O)C(CCSC)NS(=O)(=O)c2ccc3c(c2)oc(=O)n3C)CC1 (centres undefined)	-27.8%	0.6%	-4.0%	/	/
O=C1Nc2ccccc2SC(c2ccccc2)C1O (centres undefined)	?	-7.6%	-4.4%	31.6µM*	/	RECQ1 inh-2=?
CC(=O)Oc1c(C)cc(OCC(O)CNC(C)C)c(C)c1C (centres undefined)	0.7%	-7.0%	-1.0%	-1.0%	/
Cc1cnc(CNc2nc(-c3ccc(N(C)C)cc3)nc3ccccc23)cn1	-2.0%	28.2µM*	5.6%	?	20.4µM*	RECQ1 inh-2=?
CSc1ccccc1NC(=O)c1noc2c1CCC2	-9.6%	-3.8%	9.7%	?	/	RECQ1 inh-2=?
O=C(CSc1nc2ccccc2n1CCc1ccccc1)c1ccc(O)c(O)c1	?	11.2µM*	5.8%	7.08µM*	19.2µM*	RECQ1 conf=44.7µM*;RECQ1 inh-2=?
SMILES	TR SRC2 fluor cs	BLM inh-1	TRb-SRC2 inh	RECQ1 inh-1	BLM inh-2	others
NC(=O)CC1Nc2cccc3cccc(c23)NC1=O (centres undefined)	3.5%	2.82µM*	-15.1%	-3.8%	-8.7%
Cc1ccc(NC(=O)Cc2cc(C(=O)O)c3ccccc3n2)c(C)c1	-3.0%	-0.1%	2.8%	i	/	RECQ1 conf=10.8%;RECQ1 ADP FP=-0.6%
C=CC[C@@H]1C=C[C@H](O/N=C/c2ccc(C(=O)N3[C@H](c4ccc(C)cc4)[C@@H](C)CC[C@H]3C(=O)OC)cc2)[C@@H](CO)O1	-3.6%	-10.5%	-1.6%	?	/	RECQ1 inh-2=-16.5%
Cc1ccc(NC(=S)Nc2cccc3cnccc23)cc1C	2.9%	-12.4%	7.9%	5.0%	/
COc1c(C(CC(C)C)OC(C)=O)ccc2c1C(=O)OCc1cc(C)cc(O)c1O2 (centres undefined)	-4.8%	-20.1%	-0.9%	?	/	RECQ1 inh-2=-12.8%
CN(C)c1ccc(/C=C/c2ccc3c4ccccc4ccc3[n+]2-c2ccccc2)cc1	12.6µM*[fluorescent]	?	?	20µM*	68µM*	RECQ1 conf=22.4µM*
COc1ccc(-c2csc(NC(=O)CSc3nc(C)nc4sc(C(=O)O)c(C)c34)n2)cc1	-1.8%	31.6µM*	3.7%	-18.2%	32.4µM*
CC1(C)C(=O)NC2=C1C(=O)C(=O)c1ccccc12	-27.3%	2.51µM*	?	8.91µM*	5.13µM*	RECQ1 conf=0.501µM*;RECQ1 ADP FP=8.91µM*
COc1cc(/C=C(\C#N)c2nc3ccccc3[nH]2)cc(Cl)c1OCc1ccccc1Cl	2.5%	-15.3%	-9.9%	/	/
Cc1ccc(SCc2cc(=O)c3c(=O)n(-c4ccccc4)[nH]c3[nH]2)cc1	?	15.8µM*	-9.9%	?	4.9%	RECQ1 inh-2=-6.9%
COc1ccc(NC(=O)CN2CCCN(Cc3ccc(Cl)cc3)S2(=O)=O)cc1Cl	-3.6%	-7.7%	-2.0%	/	/
S=C(Nc1cccc(Cl)c1)Nc1cccc2cnccc12	-0.2%	3.98µM*	15.8%	-0.1%	?
O=C(Nc1ccc2nc(-c3ccco3)c(-c3ccco3)nc2c1)N1CCN(c2ccccn2)CC1	0.6%[53 µM]	4.47µM*	-0.5%[53 µM]	-1.2%	?
CN(c1ccccc1)c1ccc(/C=C(\CCC(=O)O)c2nc3ccccc3s2)cc1[N+](=O)[O-]	-3.4%[53 µM]	22.4µM*	0.8%[53 µM]	?	36.3µM*	RECQ1 inh-2=12.6µM*
Cc1ccc(S(=O)(=O)N(CCc2ccccc2)CC(=O)Nc2cc(C)ccc2C)cc1	-2.8%	-13.3%	2.8%	/	/
